# Measurements: PMC5540273 (PLoS ONE, 2017)
# Tests used:
# Details in all cases: concentration: 1 μM, replicates: in singlicate; n = 1
# NIM1 = test system: T1, NIM1
# T1 construct: gene MGC42105
# NLK = test system: NLK
# OSR1 = test system: T2, OSR1
# T2 construct: gene OXSR1
# PAK1 = test system: PAK1
# PAK2 = test system: PAK2
# PAK3 = test system: PAK3
# PAK4 = test system: PAK4
# PAK6 = test system: PAK6
# PAK7 = test system: PAK7
# PCTK1 = test system: T3, PCTK1
# T3 construct: gene CDK16
# PCTK2 = test system: T4, PCTK2
# T4 construct: gene CDK17
# PCTK3 = test system: T5, PCTK3
# T5 construct: gene CDK18
# PDGFRA = test system: PDGFRA
# PDGFRB = test system: PDGFRB
# PDPK1 = test system: PDPK1
# PFTAIRE2 = test system: PFTAIRE2
# PFTK1 = test system: T6, PFTK1
# T6 construct: gene CDK14
# PHKG1 = test system: PHKG1
# PHKG2 = test system: PHKG2
# PIK3C2B = test system: PIK3C2B
# 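Note: KINOMEscan kinase panel screen.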
Structure (SMILES),%Inh (NIM1) [%],%Inh (NLK) [%],%Inh (OSR1) [%],%Inh (PAK1) [%],%Inh (PAK2) [%],%Inh (PAK3) [%],%Inh (PAK4) [%],%Inh (PAK6) [%],%Inh (PAK7) [%],%Inh (PCTK1) [%],%Inh (PCTK2) [%],%Inh (PCTK3) [%],%Inh (PDGFRA) [%],%Inh (PDGFRB) [%],%Inh (PDPK1) [%],%Inh (PFTAIRE2) [%],%Inh (PFTK1) [%],%Inh (PHKG1) [%],%Inh (PHKG2) [%],%Inh (PIK3C2B) [%]
Nc1cccc(-c2ccc3c(N)n[nH]c3c2)c1 [GSK2193613],0,17,13,2,2,0,0,6,15,0,19,4,9,29,0,13,30,0,11,0
COc1cccc(CC(=O)N2CCc3cc(-c4cn(C)c5ncnc(N)c45)ccc32)c1 [GSK2608899],0,5,6,13,4,50,2,0,18,3,0,4,88,99.2,20,12,0,0,0,83
COc1cccc(-c2nc(-c3ccccc3)[nH]c2-c2ccncc2)c1 [SB-610250],40,89,0,23,32,16,0,0,0,5,0,14,0,0,0,14,16,0,0,0
Cc1ccccc1CC(=O)N1CCc2cc(-c3cn(C)c4ncnc(N)c34)ccc21 [GSK2603346],3,0,12,0,0,48,0,0,0,0,0,3,64,99.4,67,5,3,0,0,77
O=C1NC(=O)C(c2ccccc2Cl)=C1Nc1cccc(Cl)c1 [SB-342409],4,22,2,24,17,0,0,7,0,34,0,31,0,13,13,21,13,0,0,0
Nc1ncnc2scc(-c3ccc(NC(=O)Cc4cc(F)ccc4F)cc3)c12.O=C(O)C(F)(F)F [SB-731254-M],0,4,11,7,32,46,0,0,1,2,0,13,99.5,99.9,41,0,2,6,16,22
Fc1cc(Cl)ccc1Nc1ccnc2cc(-c3ccc(CN4CCOCC4)o3)ccc12 [GW560109],15,10,8,0,0,5,0,0,0,1,0,0,99.6,100,8,12,0,13,0,0
O=C(Nc1n[nH]c2nc(-c3ccccc3)ccc12)C1CC1 [SB-708999],29,78,17,0,0,5,0,0,0,16,23,36,16,31,34,8,29,12,1,0
COc1cc(Nc2ccnc3cc(-c4ccncc4)ccc23)cc(OC)c1OC.Cl [GW494610],23,92.8,100,0,0,0,0,0,0,0,0,0,73,97.2,0,12,0,15,0,0
CCNc1nccc(-c2c(-c3ccc(F)cc3)ncn2C2CCN(C)CC2)n1,0,95,0,7,8,0,2,30,0,0,0,0,0,0,15,0,1,1,12,1
CC(C)NCC(Cc1ccccc1)NC(=O)c1cc(Br)c(-c2ccnc3[nH]ccc23)s1.Cl.Cl (stereo not shown) [GSK1383281],0,22,1,11,0,75,18,47,47,1,13,0,37,74,0,0,27,0,16,0
O=C(Nc1n[nH]c2cc(-c3cccs3)ccc12)C1CC1 [SB-731284],12,0,16,0,0,43,0,0,7,48,33,38,73,83,0,0,33,0,17,7
Cc1ccc(O)cc1Nc1ccnc2ccc(C(C)(C)C)cc12 [GW856805],52,1,30,23,50,0,17,34,2,12,14,5,64,62,52,12,21,24,0,23
O=C(O)C(F)(F)F.O=c1[nH]ccc2nc(N[C@@H]3CCNC3)nc(Nc3cc(Cl)cc(Cl)c3)c12 [GSK2188764],67,19,54,92.2,78,96.9,96.4,96,99.9,7,22,25,46,94.8,76,20,27,96.1,94.7,13
CN(c1ccc(NC(=O)N2CCN(CCCN3CCOCC3)CC2)cc1)c1ccnc(Nc2ccc(CS(C)(=O)=O)cc2)n1.Cl [GW830899],0,0,0,0,0,0,0,25,2,0,10,0,73,99.4,2,14,0,40,0,0
CN1CCN(Cc2ccc(NC(=O)Nc3ccc(N(C)c4ccnc(Nc5ccc(CS(C)(=O)=O)cc5)n4)cc3)cc2)CC1.Cl [GW827654],42,0,0,24,65,62,98.4,34,51,22,43,0,99.9,99.9,10,22,0,19,0,0
CN(c1ccc2c(c1)nc(NCc1ccccc1)n2C)c1ccnc(Nc2ccc(CS(C)(=O)=O)cc2)n1.Cl [GW811603],22,0,0,0,0,42,22,13,2,0,0,0,99.8,100,0,38,0,8,0,0
Cc1ccc(O)cc1Nc1ccnc2cc(-c3ccc(CN4CCCCC4)o3)ccc12 [GW557777],0,19,0,24,23,0,13,21,7,0,0,8,95.3,99.7,0,0,15,9,7,0
CCn1c(-c2nonc2N)nc2c(-c3ccccc3)ncc(OCCCN)c21.O=C(O)C(F)(F)F.O=C(O)C(F)(F)F [GSK260205],39,94.5,3,2,31,49,0,0,0,0,0,0,18,98.8,0,0,13,0,0,1
N#Cc1cnc2cc(-c3cnc(CNCCN4CCOCC4)s3)ccc2c1Nc1ccc(Oc2ccccc2)cc1 [GW664114],12,0,0,10,0,21,0,10,2,28,11,18,0,24,0,22,18,0,0,0
